Where “and” joins values, the source holds several entries; their conditions need not be identical. Equal values may be shown once. About 83,000 compounds went through this panel and 20% of them were active in at least one assay; those are over-represented in the sample as a whole.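 Each cell line was grown in a 96-well plate and treated with one concentration of compound for 48 hours. Values below 10 were considered active.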 Calls of active or inactive are those of the source.

Among the test systems are DU-145 prostate; K-562 leukemia; MALME-3M melanoma; MDA-MB-231 breast; RXF 393 renal; SF-268 CNS; SF-295 CNS; SF-539 CNS; UACC-257 melanoma; M14 melanoma.
Holding throughout (assay): NCI-60 one-dose screen, 48 h (100 = growth as untreated, 0 = no growth, -100 = all killed)
What all share (conditions): 10 µM unless noted

For `O=C1OCC2=C1C(c1cccc(C(F)(F)F)c1)c1cc3c(cc1N2CCO)CCC3` (configuration not stated), the growth was -6.77% (active) in the test with DU-145 prostate; 7.05% (active) in the test with K-562 leukemia; 43.9% (inactive) in the test on MALME-3M melanoma; 28.4% (inactive) in the test with MDA-MB-231 breast; 49.7% (inactive) with RXF 393 renal; 17.3% (inactive) in the test on SF-268 CNS. The growth in the test with SF-295 CNS was 1.03% (active); in the test on SF-539 CNS, -15.6% (active); in the test with UACC-257 melanoma it was 67.8% (inactive); in the test on M14 melanoma it was 0.275% (active).
As for `CCCCCCNC(=O)Oc1ccc(/C(=C(/CC)Cc2ccccc2)c2ccc(OCCCN(C)C)cc2)cc1`, the growth with DU-145 prostate was 89.4% (inactive); with K-562 leukemia, 7.11% (active); with MALME-3M melanoma, 83.3% (inactive); in the test on MDA-MB-231 breast, 67.5% (inactive); in the test with RXF 393 renal, 80.3% (inactive); with SF-268 CNS it was 80.8% (inactive). Besides, the growth with SF-295 CNS was 116% (inactive); in the test with SF-539 CNS, 99.1% (inactive); with UACC-257 melanoma it was 80.8% (inactive); with M14 melanoma, 85.2% (inactive).
Turning to `CC[C@]12CN3CCc4c([nH]c5ccccc45)[C@@](C(=O)OC)(c4cc5c(cc4OC)N(C)[C@H]4[C@@](O)(C(=O)OC)[C@H](OC(C)=O)[C@]6(CC)C=CCN7CC[C@]54[C@@H]76)CC(C3)[C@H]1O2` (some centres not stated), the growth in the test on DU-145 prostate is -21.8% (active); in the test with K-562 leukemia, 16.6% (inactive); in the test with MALME-3M melanoma, 56.1% (inactive); in the test with MDA-MB-231 breast it was -28.8% (active); in the test on RXF 393 renal it was 10.2% (inactive); in the test on SF-268 CNS it was 26.4% (inactive). The growth in the test on SF-295 CNS was -22.9% (active); with SF-539 CNS, 2.86% (active); with UACC-257 melanoma, 42.3% (inactive); in the test with M14 melanoma it was -29.3% (active).
Consider `CCN(c1cc(-c2ccc(CN3CCC(/C=C/S(=O)(=O)c4ccccc4)CC3)cc2)cc(C(=O)NCc2c(C)cc(C)[nH]c2=O)c1C)C1CCOCC1`, for which the growth in the test with DU-145 prostate is 78.9% (inactive); in the test on K-562 leukemia it was 40.6% (inactive); in the test with MALME-3M melanoma, 67% (inactive); with MDA-MB-231 breast, 67.3% (inactive); with RXF 393 renal, 17.7% (inactive); in the test on SF-268 CNS it was 66.5% (inactive). Also, the growth is 84.8% (inactive) in the test with SF-295 CNS, 59.3% (inactive) in the test with SF-539 CNS, 75.4% (inactive) in the test on UACC-257 melanoma and 85.1% (inactive) in the test on M14 melanoma.
As for `COc1c(NC=O)c2c(c([N+](=O)[O-])c1OC)C(=O)OC2`, the growth with DU-145 prostate was 130% (inactive) and 119% (inactive); with K-562 leukemia, 125% (inactive) and 102% (inactive); in the test on MDA-MB-231 breast it was 104% (inactive) and 89.8% (inactive); with RXF 393 renal, 113% (inactive) and 105% (inactive); with SF-268 CNS it was 112% (inactive) and 105% (inactive); in the test on SF-295 CNS, 109% (inactive) and 96.4% (inactive). Moreover, the growth in the test on SF-539 CNS is 120% (inactive) and 87.3% (inactive); with UACC-257 melanoma it was 97.4% (inactive) and 111% (inactive); in the test with M14 melanoma, 104% (inactive) and 100% (inactive).
As to `O/N=C(/c1ccccc1)c1ccc2c3c(cccc13)CC2`, the growth was 107% (inactive) and 105% (inactive) in the test with DU-145 prostate; 42.4% (inactive) and 34.2% (inactive) with K-562 leukemia; 87.6% (inactive) and 91.9% (inactive) with MALME-3M melanoma; 82.7% (inactive) and 82.1% (inactive) in the test with MDA-MB-231 breast; 81.9% (inactive) and 64.7% (inactive) in the test on RXF 393 renal; 105% (inactive) and 94.6% (inactive) in the test on SF-268 CNS. The growth is 82.1% (inactive) and 83.3% (inactive) in the test on SF-295 CNS; 111% (inactive) and 90.5% (inactive) with SF-539 CNS; 83.2% (inactive) and 87.2% (inactive) in the test with UACC-257 melanoma; 95.3% (inactive) and 90.9% (inactive) with M14 melanoma.
As for `Cn1cc2c(=O)nc3c(-c4nc5ccccc5[nH]4)n[nH]n3c2n1`, the growth in the test with DU-145 prostate is 71.8% (inactive); with K-562 leukemia, 61.1% (inactive); in the test with MALME-3M melanoma, 74.1% (inactive); in the test with MDA-MB-231 breast it was 100% (inactive); with RXF 393 renal, 78.1% (inactive); in the test with SF-268 CNS, 74.2% (inactive). Besides, the growth is 106% (inactive) in the test with SF-295 CNS, 97% (inactive) in the test on SF-539 CNS, 72.9% (inactive) with UACC-257 melanoma and 75.8% (inactive) in the test on M14 melanoma.
As to `N=c1c2c(-c3ccccc3)c(-c3ccccc3)oc2ncn1NC(=O)c1cccnc1`, the growth in the test on DU-145 prostate is 106% (inactive); in the test on K-562 leukemia, 87.8% (inactive); in the test with MALME-3M melanoma, 114% (inactive); with MDA-MB-231 breast, 102% (inactive); in the test on RXF 393 renal, 117% (inactive); with SF-268 CNS, 106% (inactive). Besides, the growth was 101% (inactive) in the test with SF-295 CNS, 97.2% (inactive) with SF-539 CNS, 105% (inactive) with UACC-257 melanoma and 105% (inactive) in the test with M14 melanoma.
For `C#CCn1cnc2cnc(Nc3cccc(NC(=O)CCl)c3)nc21`, the growth is 17.1% [6.25 µM] (inactive) in the test with DU-145 prostate; 4.47% [6.25 µM] (active) in the test on K-562 leukemia; 28.1% [6.25 µM] (inactive) in the test on MALME-3M melanoma; 14.6% [6.25 µM] (inactive) in the test with MDA-MB-231 breast; -27.5% [6.25 µM] (active) in the test on RXF 393 renal; 6.9% [6.25 µM] (active) in the test with SF-268 CNS. In addition, the growth is 16.1% [6.25 µM] (inactive) with SF-295 CNS, -0.618% [6.25 µM] (active) in the test on SF-539 CNS, 1.35% [6.25 µM] (active) with UACC-257 melanoma and -49.1% [6.25 µM] (active) in the test on M14 melanoma.
As for `CC(=O)N1N=C(c2ccc(Nc3nc(Nc4ccc(F)cc4)nc(Nc4ccc(Cl)cc4)n3)cc2)CC1c1ccc(N(C)C)cc1` (configuration not stated), the growth was 5.71% (active) in the test on DU-145 prostate; 23.8% (inactive) with K-562 leukemia; 62.7% (inactive) with MALME-3M melanoma; 51% (inactive) in the test with MDA-MB-231 breast; 68.8% (inactive) in the test with SF-268 CNS; 1.56% (active) in the test with SF-295 CNS. The growth with SF-539 CNS is 67.9% (inactive); in the test with UACC-257 melanoma, 46.8% (inactive); in the test on M14 melanoma, 41.4% (inactive).
On to `CC(C)(C)CC(N)=O`, for which the growth in the test on DU-145 prostate was 111% (inactive); in the test on K-562 leukemia, 116% (inactive); in the test on MALME-3M melanoma, 102% (inactive); with RXF 393 renal, 103% (inactive); in the test on SF-268 CNS, 105% (inactive); in the test with SF-295 CNS it was 92.5% (inactive). The growth with SF-539 CNS was 95.3% (inactive); in the test on UACC-257 melanoma, 95% (inactive); in the test on M14 melanoma, 92% (inactive).
Take `Cn1cc(-c2csc(-c3c[nH]c4ccc(F)cc34)n2)c2cnccc21`: the growth in the test on DU-145 prostate is -19.6% (active); with K-562 leukemia, -55.4% (active); in the test with MALME-3M melanoma, -94.9% (active); in the test with MDA-MB-231 breast it was -66.7% (active); in the test on RXF 393 renal, -90.8% (active); with SF-268 CNS, -25.4% (active). Further, the growth in the test on SF-295 CNS is -75.4% (active); in the test with SF-539 CNS, -93.7% (active); with UACC-257 melanoma, -68.6% (active); with M14 melanoma it was -87% (active).
Consider `O=C(Nc1ccc(Cl)c(Cl)c1)Nc1ccc(Cl)c(Cl)c1`, for which the growth is -94.8% (active) and 21.1% (inactive) in the test with DU-145 prostate; -33.4% (active) and 12.4% (inactive) in the test on K-562 leukemia; -16.1% (active) with MALME-3M melanoma; -91.1% (active) and 24.1% (inactive) in the test with MDA-MB-231 breast; -88.2% (active) and 58.8% (inactive) in the test with RXF 393 renal; -80.7% (active) and 31.9% (inactive) in the test on SF-268 CNS. Further, the growth in the test on SF-295 CNS was -11.8% (active); in the test with SF-539 CNS, -83.3% (active) and 51.1% (inactive); with UACC-257 melanoma it was -81.9% (active) and 50% (inactive); in the test with M14 melanoma, -85.7% (active) and 33.4% (inactive).

The record behind these values is PubChem BioAssay (NCI).
